Data taken from PubChem BioAssay (Tox21).
Results filed as inconclusive are left out. Calls of active or inactive are those of the source. Unless noted, calls follow the shape of the dose curve; as a rule, active = well fitted curve in the direction sought with a large enough effect in the repeat runs; inconclusive = weak or mixed curves; inactive = no such curve, though single readings can be large; an effect the other way counts as inactive or inconclusive.

Columns and labels:
[1] = qHTS assay to test for compound auto fluorescence at 535 nm (green) in HEK293 cells (AID 720680)
[2] = qHTS assay to test for compound auto fluorescence at 460 nm (blue) in HEK293 cell free culture (AID 720681)
Procedure, shortened: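 Compounds were added to cell-free DMEM with 10% FBS and fluorescence read directly. The blue channel used 405 nm excitation and 460 nm emission, with triamterene as the reference fluorophore.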

[3] = qHTS assay to test for compound auto fluorescence at 535 nm (green) in HEK293 cell free culture (AID 720682)
Procedure, shortened: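 Cell-free medium (DMEM, 10% FBS) receives compound or DMSO by pintool. Plate read directly at Ex 485/Em 535 nm. Signal converted to fluorescein equivalency.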

[4] = qHTS assay to test for compound auto fluorescence at 590 nm (red) in HEK293 cell free culture (AID 720683)
Procedure, shortened: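 Cell-free wells of DMEM with 10% FBS received compound, and intrinsic fluorescence was read at excitation/emission 540/590 nm. Values expressed as equivalence to Rose Bengal sodium.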

[5] = qHTS assay to test for compound auto fluorescence at 590 nm (red) in HepG2 cell free culture (AID 720684)
Procedure, shortened: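 Rose Bengal sodium served as the reference for red signal. Test compounds were dispensed into serum-containing MEM (10% FBS) without cells, and plates were read at 540/590 nm.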

[6] = qHTS assay to test for compound auto fluorescence at 535 nm (green) in HepG2 cell free culture (AID 720686)
[7] = qHTS assay to test for compound auto fluorescence at 460 nm (blue) in HepG2 cells (AID 720687)
Procedure, shortened: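 HepG2 cells in MEM with 10% FBS, attached overnight at 37 C, were exposed to compound or DMSO for 1 hr at 37 C, 5% CO2. Blue fluorescence was read at 405/460 nm, with triamterene as reference fluorophore.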

[8] = qHTS assay to identify small molecule antagonists of the glucocorticoid receptor (GR) signaling pathway - cell viability counter screen (AID 720693); also: nearly all actives have a fitted effect of over 55% in size
[9] = qHTS assay for identifying genotoxic compounds that show differential cytotoxicity against isogenic chicken DT40 cell lines with known DNA damage response pathways - wild type cell line (AID 743012); also: nearly all actives have a fitted effect of over 60% in size
Procedure, shortened: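 Viability by ATP luminescence (CellTiter-Glo, 30 min RT) after 40 h compound treatment at 37 C/5% CO2, using 300 parental DNA repair-proficient DT40 cells per well.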

[10] = qHTS assay for identifying genotoxic compounds that show differential cytotoxicity against isogenic chicken DT40 cell lines with known DNA damage response pathways - Rad54/Ku70 mutant cell line (AID 743015); also: nearly all actives have a fitted effect of over 60% in size
[11] = qHTS assay to identify small molecule antagonists of the androgen receptor (AR) signaling pathway - cell viability counter screen (AID 743033; also: nearly all actives have a fitted effect of over 45% in size)
[12] = qHTS assay to identify small molecule antagonists of the androgen receptor (AR) signaling pathway using the MDA cell line - cell viability counter screen (AID 743041; also: nearly all actives have a fitted effect of over 45% in size; also: potency is read from the fitted curve at half-maximal effect)
Procedure, shortened: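 Cytotoxicity counter screen: MDA-kb2 AR-luc cells, compound + R1881, 16 h, 37C, 0% CO2; CellTiter-Fluor added at 15.5 h, fluorescence read after 30 min.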

[13] = qHTS assay to test for compound auto fluorescence at 460 nm (blue) in HepG2 cell free culture (AID 720685)
Procedure, shortened: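 Cell-free plates of MEM plus 10% FBS received 23 nL compound or DMSO vehicle; blue-channel (405/460 nm) intensity scored against triamterene as reference fluorophore.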

[14] = qHTS assay for identifying genotoxic compounds that show differential cytotoxicity against isogenic chicken DT40 cell lines with known DNA damage response pathways - Rev3 mutant cell line (AID 743014); also: nearly all actives have a fitted effect of over 55% in size
[15] = biological target: Glucocorticoid receptor (Homo sapiens) (UniProt P04150); test: qHTS assay to identify small molecule agonists of the glucocorticoid receptor (GR) signaling pathway (AID 720691; active = well fitted activation curve with a large enough effect in the signal ratio in the repeat runs, not every such curve was filed as active; the % refers to the signal ratio)
Glucocorticoid receptor (Homo sapiens), sequence (P04150 whole entry, looked up): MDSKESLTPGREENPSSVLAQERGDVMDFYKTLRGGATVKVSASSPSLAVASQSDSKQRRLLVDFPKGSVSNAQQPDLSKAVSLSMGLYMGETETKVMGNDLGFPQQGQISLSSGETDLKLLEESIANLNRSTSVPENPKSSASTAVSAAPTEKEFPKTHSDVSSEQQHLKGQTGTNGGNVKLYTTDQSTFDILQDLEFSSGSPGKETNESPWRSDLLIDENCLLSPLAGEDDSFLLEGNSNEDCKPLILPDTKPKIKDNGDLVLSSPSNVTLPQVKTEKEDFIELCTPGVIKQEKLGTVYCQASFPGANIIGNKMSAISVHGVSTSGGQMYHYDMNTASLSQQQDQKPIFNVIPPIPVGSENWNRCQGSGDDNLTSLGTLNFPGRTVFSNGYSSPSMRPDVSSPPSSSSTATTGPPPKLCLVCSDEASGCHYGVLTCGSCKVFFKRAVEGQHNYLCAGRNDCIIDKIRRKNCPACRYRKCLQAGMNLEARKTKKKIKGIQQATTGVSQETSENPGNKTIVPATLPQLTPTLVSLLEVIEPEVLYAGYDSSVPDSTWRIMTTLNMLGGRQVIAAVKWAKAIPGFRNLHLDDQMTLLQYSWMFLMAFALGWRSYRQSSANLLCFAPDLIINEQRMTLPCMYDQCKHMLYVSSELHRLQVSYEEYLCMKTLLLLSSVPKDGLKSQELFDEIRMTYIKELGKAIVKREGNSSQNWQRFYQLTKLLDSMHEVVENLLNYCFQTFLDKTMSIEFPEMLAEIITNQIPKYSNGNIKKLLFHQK
Procedure, shortened: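 Agonist-mode qHTS in HeLa cells stably expressing a glucocorticoid-response-element beta-lactamase reporter. Fluorescence intensity read with FRET substrate (2 h, room temperature) after 18 h compound treatment at 37 C.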

[16] = biological target: Glucocorticoid receptor (Homo sapiens) (UniProt P04150); test: qHTS assay to identify small molecule antagonists of the glucocorticoid receptor (GR) signaling pathway (AID 720692; active = well fitted inhibition curve with a large enough effect in the signal ratio in the repeat runs, not every such curve was filed as active; the % refers to the signal ratio)
Procedure, shortened: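 Inhibition of dexamethasone-driven (5 nM final) beta-lactamase expression was measured in GRE-reporter HeLa cells over 18 h at 37C. Fluorescence was read after 2 h with the B/G FRET substrate at room temperature.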

[17] = biological target: Androgen receptor (Homo sapiens) (UniProt P10275); test: qHTS assay to identify small molecule antagonists of the androgen receptor (AR) signaling pathway (AID 743035; active = well fitted inhibition curve with a large enough effect in the signal ratio in the repeat runs, not every such curve was filed as active; the % refers to the signal ratio)
Androgen receptor (Homo sapiens), sequence (P10275 whole entry, looked up): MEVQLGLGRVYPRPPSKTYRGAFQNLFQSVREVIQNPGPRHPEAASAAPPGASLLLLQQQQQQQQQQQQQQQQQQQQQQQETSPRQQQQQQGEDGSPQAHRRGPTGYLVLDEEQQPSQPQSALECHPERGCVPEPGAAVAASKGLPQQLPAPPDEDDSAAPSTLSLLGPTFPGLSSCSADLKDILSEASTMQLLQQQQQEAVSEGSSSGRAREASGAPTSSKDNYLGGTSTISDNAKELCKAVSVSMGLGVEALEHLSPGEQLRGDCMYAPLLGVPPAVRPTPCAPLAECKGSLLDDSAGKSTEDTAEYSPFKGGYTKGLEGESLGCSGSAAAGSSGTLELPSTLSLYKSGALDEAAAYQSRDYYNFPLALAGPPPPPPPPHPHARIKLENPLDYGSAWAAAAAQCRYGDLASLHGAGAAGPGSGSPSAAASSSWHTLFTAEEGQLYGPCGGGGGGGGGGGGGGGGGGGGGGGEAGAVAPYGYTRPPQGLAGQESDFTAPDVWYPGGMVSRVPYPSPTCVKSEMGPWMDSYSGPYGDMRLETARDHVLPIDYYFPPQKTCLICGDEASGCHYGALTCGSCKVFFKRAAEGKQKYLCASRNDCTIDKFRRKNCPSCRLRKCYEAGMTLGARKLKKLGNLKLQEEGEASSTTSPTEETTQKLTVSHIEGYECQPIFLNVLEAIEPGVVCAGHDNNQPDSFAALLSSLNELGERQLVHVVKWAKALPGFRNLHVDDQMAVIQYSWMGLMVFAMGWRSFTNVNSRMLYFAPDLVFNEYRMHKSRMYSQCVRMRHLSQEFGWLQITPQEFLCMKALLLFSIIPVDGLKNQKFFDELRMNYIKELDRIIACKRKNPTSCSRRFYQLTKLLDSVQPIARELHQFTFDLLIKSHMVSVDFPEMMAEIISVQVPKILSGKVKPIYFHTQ
Procedure, shortened: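 Antagonist mode: AR-bla HEK293 cells co-treated with test compounds and agonist R1881 for 16 h at 37C, 5% CO2. Beta-lactamase activity read as FRET fluorescence after 2 h room-temperature substrate loading.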

[18] = biological target: Androgen receptor (Homo sapiens) (UniProt P10275); test: qHTS assay to identify small molecule agonists of the androgen receptor (AR) signaling pathway (AID 743036; active = well fitted activation curve with a large enough effect in the signal ratio in the repeat runs, with a control signal flat, not every such curve was filed as active; the % refers to the signal ratio)
Procedure, shortened: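 AR-bla HEK293 cells, 2,000/well; 4 h preincubation 37C/5% CO2; compound (DMSO) 16 h at 37C; LiveBLAzer B/G FRET substrate 2 h RT; fluorescence intensity read-out.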

[19] = biological target: Androgen receptor (Homo sapiens) (UniProt P10275); test: qHTS assay to identify small molecule agonists of the androgen receptor (AR) signaling pathway using the MDA cell line (AID 743040; also: nearly all actives have a fitted effect of over 20% in size)
Procedure, shortened: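 Luciferase read-out, ONE-Glo, 30 min RT. Cells: MDA-kb2 AR-luc, MMTV promoter with AR and GR response elements. Compound exposure 16 h, 37C, 0% CO2, after 5 h pre-incubation. qHTS agonist mode.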

[20] = biological target: Androgen receptor (Homo sapiens) (UniProt P10275); test: qHTS assay to identify small molecule antagonists of the androgen receptor (AR) signaling pathway using the MDA cell line (AID 743042; also: nearly all actives have a fitted effect of over 55% in size)
Procedure, shortened: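 MDA-kb2 breast carcinoma cells carrying MMTV-luciferase (AR/GR responsive) were co-treated with compounds and the agonist R1881 for 16 h at 37C. Inhibition read as ONE-Glo luminescence; CellTiter-Fluor fluorescence measured in parallel for cytotoxicity.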
% is scaled to controls: 0 for no effect and ±100 for the full control effect.

CC(COC(C)(C)C)OCCCO (stereo not drawn)
inactive: outcome [1] | outcome [2] | outcome [3] | outcome [4] | outcome [5] | outcome [6] | outcome [7] | outcome [8] | Potency [9] | Potency [10] | Potency [11] | Potency [12]

CCOC(=O)/C=C/c1ccccc1
inactive: outcome [1] | outcome [2] | outcome [3] | outcome [4] | outcome [13] | outcome [6] | outcome [7] | outcome [8] | Potency [9] | Potency [14] | Potency [10] | Potency [11] | Potency [12]

C=C(C)C(=O)OCc1ccccc1
inactive: outcome [1] | outcome [2] | outcome [3] | outcome [4] | outcome [13] | outcome [6] | outcome [7] | outcome [8] | Potency [9] | Potency [14] | Potency [10] | Potency [11] | Potency [12]

ClCCCl
inactive: outcome [1] | outcome [2] | outcome [3] | outcome [4] | outcome [13] | outcome [7] | Potency [15] | outcome [16] | outcome [8] | Potency [9] | Potency [14] | Potency [11] | Potency [12]

Oc1cn2c(n1)Nc1ccc(Cl)c(Cl)c1C2
inactive: outcome [1] | outcome [2] | outcome [3] | outcome [4] | outcome [13] | outcome [6] | outcome [7] | Potency [15] | Potency [9] | Potency [14] | Potency [10] | Potency [11] | Potency [17] | outcome [18] | outcome [19] | Potency [12] | Potency [20]

COc1ccc(OC)c(Cl)c1
inactive: outcome [1] | outcome [2] | outcome [3] | outcome [4] | outcome [13] | outcome [7] | outcome [8] | Potency [9] | Potency [14] | Potency [10] | Potency [11] | outcome [18] | outcome [19] | Potency [12] | Potency [20]

O=C1c2ccccc2C(=O)C1c1ccccc1
inactive: fluorescence, % of fluorescein [1] -0.0324% [at 18.6 µM] | fluorescence, % of fluorescent control [2] -0.0862% [at 18.6 µM] | activity change [3] -0.148% [at 18.6 µM] | fluorescence, % of fluorescent control [4] 0.0114% [at 18.6 µM] | fluorescence, % of fluorescent control [13] -0.0248% [at 18.6 µM] | fluorescence, % of fluorescein control [6] -0.0587% [at 18.6 µM] | fluorescence, % of fluorescent control [7] -0.0075% [at 18.6 µM] | Potency [15] | outcome [8] | Potency [9] | Potency [14] | Potency [10] | Potency [11] | Potency [12]

CCCC/C=C\CCCCCCCCCC=O
inactive: outcome [1] | outcome [2] | outcome [3] | outcome [4] | outcome [7] | outcome [8] | Potency [14] | Potency [10] | Potency [11] | Potency [12]

COc1cc(C(=S)N2CCOCC2)cc(OC)c1OC
inactive: outcome [1] | outcome [2] | outcome [3] | outcome [4] | outcome [13] | outcome [7] | Potency [15] | Potency [9] | Potency [10] | Potency [11] | Potency [12]

Nc1ccc([N+](=O)[O-])c(N)c1
inactive: outcome [1] | outcome [2] | outcome [3] | outcome [4] | outcome [6] | outcome [7] | Potency [15] | outcome [16] | outcome [8] | Potency [9] | Potency [14] | Potency [10] | Potency [11]
active: Potency [12] 59.6 µM

CN=C(NC#N)Nc1ccc(C2=NNC(=O)CC2C)cc1 (stereo not drawn)
inactive: outcome [1] | outcome [2] | outcome [3] | outcome [4] | outcome [13] | outcome [6] | outcome [7] | outcome [8] | Potency [9] | Potency [14] | Potency [10] | Potency [11] | Potency [12]

COc1cc(NS(=O)(=O)c2ccc(N)cc2)nc(OC)n1
inactive: fluorescence, % of fluorescein [1] 0.0037% [at 18.6 µM] | fluorescence, % of fluorescent control [2] 0.0589% [at 18.6 µM] | activity change [3] -0.0247% [at 18.6 µM] | fluorescence, % of fluorescent control [4] 0.0115% [at 18.6 µM] | fluorescence, % of fluorescein control [6] -0.0376% [at 18.6 µM] | fluorescence, % of fluorescent control [7] 0.0701% [at 18.6 µM] | Potency [15] | outcome [16] | outcome [8] | Potency [9] | Potency [14] | Potency [10] | Potency [11] | Potency [17] | outcome [18] | outcome [19] | Potency [12] | Potency [20]

CN(C)C(=O)CNC(=O)Cc1ccccc1
inactive: outcome [1] | outcome [2] | outcome [3] | outcome [4] | outcome [13] | outcome [6] | outcome [7] | Potency [15] | outcome [8] | Potency [9] | Potency [14] | Potency [10] | Potency [11] | Potency [12]

Cc1ccccc1OCC(O)CO (stereo not drawn)
inactive: outcome [1] | outcome [2] | outcome [3] | outcome [4] | outcome [13] | outcome [7] | Potency [15] | outcome [8] | Potency [9] | Potency [14] | Potency [10] | Potency [11] | Potency [12]

OCCN(CCO)c1cccc(Cl)c1
inactive: outcome [1] | outcome [2] | outcome [3] | outcome [4] | outcome [13] | outcome [6] | outcome [7] | Potency [9] | Potency [14] | Potency [10] | Potency [11] | Potency [17] | outcome [18] | outcome [19] | Potency [12] | Potency [20]

CC(C)=CCOC(=O)c1ccccc1
inactive: outcome [1] | outcome [2] | outcome [3] | outcome [4] | outcome [13] | outcome [6] | outcome [7] | Potency [15] | outcome [8] | Potency [9] | Potency [14] | Potency [10] | Potency [11] | Potency [12]

NCCS
inactive: outcome [1] | outcome [2] | outcome [3] | outcome [4] | outcome [6] | outcome [7] | Potency [9] | Potency [14] | Potency [10] | Potency [11] | Potency [12]

CC(C)=O
inactive: outcome [1] | outcome [2] | outcome [3] | outcome [4] | outcome [13] | outcome [6] | outcome [7] | outcome [8] | Potency [9] | Potency [14] | Potency [10] | Potency [11] | Potency [17] | outcome [18] | outcome [19] | Potency [12] | Potency [20]
